Consider one molecule from PubChem BioAssay (NCATS).

Molecules are shown by their SMILES. Inconclusive results are not listed. Activity calls are given as the source filed them. Unless noted, the call rests on the fitted dose curve; in most records, active means well fitted curve in the direction sought with a large enough effect; inconclusive means small, poorly fitted or top-dose-only effect, or another doubt; inactive means no such curve, though single readings can be large; an effect the other way counts as inactive or inconclusive.

The nature of assay [1]: AP1 Signaling Pathway (AID 357; active means well fitted curve in either direction with a large enough effect, not every such curve was filed as active;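 further: ME-180 reporter cells stimulated with EGF at its EC50 level; on the % scale 0 is the no-effect control and ±100 the full control effect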). The settings on record: ME-180 AP-1-bla reporter, EGF-induced, beta-lactamase ratio, 5 h; at 38 µM (top of the series). The procedure, abridged:
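Beta-lactamase reporter under AP-1 response element, ME-180 background. Stimulus: EC50 EGF. Compound exposure 5 h, 37 °C. Detection: CCF4, 2.5 h RT, 460/530 nm. Values: AC50 from titration.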

For assay [2], the target named is Cytochrome P450 1A2 (Homo sapiens) (UniProt P05177). Description: p450-cyp1a2 (AID 410; calls by dose curve; further: potency means the concentration at half of the fitted maximal effect). The following applies: recombinant CYP1A2, luciferin-ME demethylation, luminescence; series mostly up to 57 µM. Put shortly:
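O-Demethylation of luciferin 6' methyl ether by human CYP1A2 is monitored as luciferase luminescence. Substrate sits at Km (100uM); enzyme is 20nM. Values are scaled to 57 uM furafylline as maximal inhibition.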

Assay [3] can be described thus: NFAT Signaling Pathway (AID 444; active means well fitted curve in either direction with a large enough effect, not every such curve was filed as active;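 further: carbachol stimulus at about its EC50 of 1 µM final; on the % scale 0 is the no-effect control and ±100 the full control effect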). The settings on record: Jurkat NFAT-bla M1, carbachol, beta-lactamase ratio, 5 h; at 38 µM (top of the series). The procedure, abridged:
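Read-out: CCF4 FRET ratio (460 nm/530 nm) after 1 h RT dye loading, used for %activity and AC50 from titration series. Cells: Jurkat NFAT-β-lactamase/M1 line, treated with compound plus 1 uM carbachol for 5 h, 37 °C.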

The nature of assay [4]: Stat Signaling Pathway (AID 446; active means well fitted curve in either direction with a large enough effect, not every such curve was filed as active;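 further: ME-180 cervical cancer cells given 40 pM IL-6 alongside compound; SIE-controlled beta-lactamase reporter measured as 460/530 nm FRET emission ratio; on the % scale 0 is the no-effect control and ±100 the full control effect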). The following applies: ME-180 (cervical carcinoma) SIE beta-lactamase reporter, IL-6 stimulated, 5 h; at 38 µM (top of the series). The procedure, abridged: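 Emission at 460 and 530 nm (excitation 405 nm) reports SIE-controlled beta-lactamase in ME-180 cells. Cells received compound with 40 pM IL-6 for 5 hrs at 37 C; data scaled between 300 pM IL-6 and 125 nM JAK-inhibitor controls.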

Assay [5] addresses Glucocorticoid receptor (Homo sapiens) (UniProt P04150). Put plainly: GR-GFP Redistribution (AID 450;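 active means compounds whose dose series gives a full or clear partial fitted curve of increased nuclear translocation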; further: potency means the concentration at half of the fitted maximal effect). The following applies: U2OS GR-GFP nuclear translocation, laser cytometry, 2 h.
The target is the same in assay [6]. Put plainly: GR-EFC Redistribution (AID 451; calls by dose curve; further: potency means the concentration at half of the fitted maximal effect). The settings on record: CHO-K1 GR-EFC translocation, beta-gal luminescence, 2 h. The procedure, abridged:
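Translocation of GR-ED fusion to nuclear EA restores b-gal, read by luminescence after 1 h room-temperature detection. Engineered CHO-K1 biosensor cells, 1,000/well, exposed 2 h at 37 C to titrations up to 46 uM final.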

The target of assay [7] is Mitogen-activated protein kinase 10 (Mus musculus) (UniProt Q61831). Put plainly: JNK3 AlphaScreen Assay (AID 530; active means well fitted curve in either direction with a large enough effect, not every such curve was filed as active;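 further: kinase came from lysate of stimulated human HepG2 cells; signal reports phosphorylation of biotinylated GST-cJun 1-79 at Ser73 with 10 µM ATP; on the % scale 0 is the no-effect control and ±100 the full control effect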). The following applies: JNK3 lysate, c-Jun phosphorylation; series mostly up to 57.1 µM. The procedure, abridged:
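qHTS titrations with 15 min compound pre-incubation before adding ATP (10 uM final). Read-out: AlphaScreen of Ser73-phosphorylated biotin-GST-cJun using HepG2 lysate JNK3 activated by IL-1β and TNFα.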
(Bead proximity is the source of the signal in Alpha formats.)

Assay [8] concerns the target 3',5'-cyclic-AMP phosphodiesterase 4B (Homo sapiens) (UniProt Q07343). Description: qHTS Assay for Inhibitors of PDE-IV (AID 607; active means well fitted activation curve with a large enough effect in the main read-out, with a control signal flat, not every such curve was filed as active; further: % of control where 0% means no effect). The settings on record: HEK293 ACTOne CNG channel cells, membrane potential fluorescence; series mostly up to 22.9 µM. Put shortly:
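The readout is membrane depolarisation from a cAMP-sensing CNG channel, detected with a potential dye at ex 535/em 590. Cells were HEK293-derived (endogenous PDE-IV) at 1000 cells/well, titrated up to 22.9 uM final.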
(In general: qHTS replaces the single test concentration by a dilution series.)

The target in assay [9] is Guanine nucleotide-binding protein G(i) subunit alpha-1 (Homo sapiens) (UniProt P63096). Put plainly: qHTS Assay for Inhibitors of RGS12 GoLoco Motif Activity (Green Fluorophore) (AID 879).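 Further: 0% = labeled peptide with Gαi1 and full inhibition = labeled peptide alone without protein; negative values mean loss of peptide binding seen as reduced polarization.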 The following applies: Galphai1/FITC-RGS12 GoLoco peptide, fluorescence polarization; series mostly up to 57.1 µM. Put shortly: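 A drop in FITC polarization marked displacement of the FITC-tagged RGS12 GoLoco peptide (10 nM) from Gαi1 (50 nM). Compounds were incubated 10 min at room temperature in Tris pH 7.5 buffer containing 150 mM NaCl, 0.1 mM GDP and 0.05% NP40; unlabeled peptide titration served as control.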

The nature of assay [10]: qHTS Assay for Identification of Small Molecule Agonists for Thrombopoietin (TPO) Signaling Pathway (AID 917). Further: on the % scale 0 is the no-effect control and ±100 the full control effect. The following applies: TPO signaling pathway reporter cells, agonist qHTS, stimulated with TPO at its EC50; series mostly up to 38.5 µM. The procedure, abridged: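 Cell-based luciferase reporter screen. Mouse Ba/F3 line stably expressing human TPO receptor; IL-3 removed overnight before plating. Co-treatment with compound and EC50 TPO (26 pM), 24 hrs at 37 C, then luminescence.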

Assay [11] concerns the target Muscarinic acetylcholine receptor M1 (Rattus norvegicus) (UniProt P08482). Put plainly: qHTS Assay for Antagonists of Acetylcholine Muscarinic M1 Receptor: Kinetic Measurement of Intracellular Calcium Response (AID 943).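 Further: Fluo-4 calcium signal as peak divided by basal fluorescence over 4 min; nearly all actives have a fitted effect of over 75% in size.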 The following applies: M1-expressing cells, kinetic intracellular calcium fluorescence; series mostly up to 35.3 µM. The procedure, abridged: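 Antagonism is measured as inhibition of the carbachol-evoked calcium rise in CHO cells transfected with rat M1. Cells are dye-loaded, exposed to compound for 10 min, then stimulated with 100 nM carbachol (EC80).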

Assay [12] concerns the target Pyruvate kinase (Leishmania mexicana) (UniProt Q27686). Description: qHTS Validation Assay for Inhibitors of Leishmania Mexicana Pyruvate Kinase (AID 945).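 Further: 0% = DMSO only neutral control wells.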 The settings on record: purified L. mexicana pyruvate kinase, enzyme activity, E451W mutant enzyme; series mostly up to 57.5 µM. Put shortly:
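qHTS eight-point titrations against 0.2 nM LmPYK (E451W) in imidazole buffer pH 7.2 with 0.5 mM PEP, 0.1 mM ADP; 1 h, room temperature. Readout: PKLight luminescence, normalized to neutral DMSO wells.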

Assay [13] concerns the target Alpha-galactosidase A (Homo sapiens) (UniProt P06280). Description: Counterscreen for Glucocerebrosidase Inhibitors: qHTS Assay for Human alpha-Galactosidase at pH 4.5 (AID 992). Further: 0% is about no effect. The settings on record: purified enzyme, fluorogenic substrate; series mostly up to 76.9 µM. Put shortly:
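Fluorogenic 4-MU alpha-D-galactoside (80 uM) hydrolysis, 2 nM enzyme, pH 4.5 citrate buffer + 0.005% Tween-20; 20 min RT; NaOH/glycine pH 10 stop; Ex365/Em440. Compounds titrated 0.7 nM–77 uM; Hill-equation AC50.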

In assay [14] the target is alpha-glucosidase (Oryza sativa, rice) (UniProt Q653V4). Description: Counterscreen for Glucocerebrosidase Inhibitors: qHTS Assay for Rice alpha-Glucosidase at pH 5.0 (AID 997).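 Further: 0% = full activity with enzyme and -100% = basal without enzyme.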 The following applies: rice alpha-glucosidase enzyme activity; series mostly up to 76.9 µM. Put shortly:
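Endpoint fluorogenic assay at pH 5.0: compounds (0.7 nM to 77 uM) titrated against 4 nM rice enzyme and 400 uM 4-MU-alpha-glucoside for 20 min at room temperature; NaOH/glycine stop, read ex 365/em 440 nm, Hill-fitted AC50.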

A short description of assay [15]: Validation of Assay for Modulators of Lamin A Splicing (AID 1459; active means well fitted curve in the direction sought with a large enough effect in the signal ratio; the % refers to the signal ratio;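 further: cells exposed to compound for two days before reading; 0% is about no effect; ratio rise marks activators and ratio drop marks inhibitors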). The settings on record: Lamin A splicing dual RFP/GFP fluorescence reporter; series mostly up to 9.22 µM. Put shortly: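 HeLa S3 lamin A-EGFP/DsRed2 stable clone, 600 cells/well, Opti-MEM 2% FBS; compounds by pin tool; 48 hrs, 37 °C/5% CO2; Acumen 488 nm scan, objects 10-100 um; GFP/RFP intensity ratio.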

Assay [16] is described as follows: qHTS Assay for Lipid Storage Modulators (AID 1519; calls by dose curve). The settings on record: Drosophila S3 cells, BODIPY lipid droplet/cell ratio, laser cytometry, cells loaded with oleic acid. Put shortly: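 Cells seeded at 5,000 per well were treated with compounds over a concentration series and loaded with oleic acid (400 uM, as added). Lipid droplet fluorescence (488 nm excitation, 500-530 nm channel) was read by laser-scanning cytometry and normalized to 20 uM Triacsin C.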

The target of assay [17] is DNA repair nuclease/redox regulator APEX1 (Homo sapiens) (UniProt P27695). Put plainly: qHTS Validation Assay for Inhibitors of the Human Apurinic/apyrimidinic Endonuclease 1 (APE1) (AID 1705). The settings on record: purified APE1 endonuclease activity, fluorescence, titration; series mostly up to 57.1 µM. The procedure, abridged: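 qHTS, 1536-well. APE1 + cpd 15 min RT → 50 nM TAMRA/BHQ-2 THF-abasic dsDNA substrate → kinetic fluorescence, 3 reads/60 s; delta(read3−read1) = reaction progress. No-enzyme buffer = negative control.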
Chain of DNA repair nuclease/redox regulator APEX1 (Homo sapiens) (P27695 whole entry, looked up): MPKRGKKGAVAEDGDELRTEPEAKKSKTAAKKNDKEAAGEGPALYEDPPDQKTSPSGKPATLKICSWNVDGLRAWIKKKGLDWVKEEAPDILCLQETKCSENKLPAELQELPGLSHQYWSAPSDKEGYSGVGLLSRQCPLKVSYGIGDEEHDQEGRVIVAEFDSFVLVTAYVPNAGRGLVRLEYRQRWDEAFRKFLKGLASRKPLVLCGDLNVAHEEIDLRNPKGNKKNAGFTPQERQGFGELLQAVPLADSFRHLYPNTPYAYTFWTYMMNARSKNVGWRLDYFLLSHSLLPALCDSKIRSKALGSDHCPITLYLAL

Chain of Glucocorticoid receptor (Homo sapiens) (P04150 whole entry, looked up): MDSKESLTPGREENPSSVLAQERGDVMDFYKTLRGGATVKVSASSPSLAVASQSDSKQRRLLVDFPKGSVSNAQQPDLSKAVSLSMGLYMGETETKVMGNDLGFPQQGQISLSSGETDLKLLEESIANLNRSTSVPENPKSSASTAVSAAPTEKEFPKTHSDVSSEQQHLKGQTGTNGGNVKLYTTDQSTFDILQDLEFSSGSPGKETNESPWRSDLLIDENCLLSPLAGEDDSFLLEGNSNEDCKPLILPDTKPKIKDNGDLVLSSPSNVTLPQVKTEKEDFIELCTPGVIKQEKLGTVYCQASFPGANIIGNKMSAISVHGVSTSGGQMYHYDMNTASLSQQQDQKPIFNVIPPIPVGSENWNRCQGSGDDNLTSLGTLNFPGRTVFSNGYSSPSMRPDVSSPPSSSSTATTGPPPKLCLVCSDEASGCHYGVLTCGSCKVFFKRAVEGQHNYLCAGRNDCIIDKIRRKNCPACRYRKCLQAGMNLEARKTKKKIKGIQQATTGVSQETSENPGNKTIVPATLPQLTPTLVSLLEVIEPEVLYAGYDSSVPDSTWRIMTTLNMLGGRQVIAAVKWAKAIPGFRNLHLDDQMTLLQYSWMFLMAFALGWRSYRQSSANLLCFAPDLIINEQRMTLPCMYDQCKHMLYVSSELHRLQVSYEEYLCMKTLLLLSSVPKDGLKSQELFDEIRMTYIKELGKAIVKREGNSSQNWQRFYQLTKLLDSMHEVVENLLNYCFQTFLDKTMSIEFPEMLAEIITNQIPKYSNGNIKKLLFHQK
Chain of Pyruvate kinase (Leishmania mexicana) (Q27686 2-499 E452W): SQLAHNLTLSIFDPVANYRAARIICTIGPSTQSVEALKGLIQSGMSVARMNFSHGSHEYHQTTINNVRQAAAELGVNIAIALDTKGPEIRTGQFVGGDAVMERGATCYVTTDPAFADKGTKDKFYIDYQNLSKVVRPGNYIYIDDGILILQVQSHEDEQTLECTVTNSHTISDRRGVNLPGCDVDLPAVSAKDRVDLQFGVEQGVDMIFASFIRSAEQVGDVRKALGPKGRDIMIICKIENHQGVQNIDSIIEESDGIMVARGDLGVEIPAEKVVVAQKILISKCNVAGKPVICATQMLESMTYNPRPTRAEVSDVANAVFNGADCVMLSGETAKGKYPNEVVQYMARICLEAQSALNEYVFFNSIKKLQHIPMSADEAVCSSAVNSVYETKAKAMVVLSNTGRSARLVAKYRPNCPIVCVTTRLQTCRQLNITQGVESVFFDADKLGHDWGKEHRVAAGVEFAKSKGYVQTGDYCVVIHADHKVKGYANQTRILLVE
Chain of Cytochrome P450 1A2 (Homo sapiens) (P05177 whole entry, looked up): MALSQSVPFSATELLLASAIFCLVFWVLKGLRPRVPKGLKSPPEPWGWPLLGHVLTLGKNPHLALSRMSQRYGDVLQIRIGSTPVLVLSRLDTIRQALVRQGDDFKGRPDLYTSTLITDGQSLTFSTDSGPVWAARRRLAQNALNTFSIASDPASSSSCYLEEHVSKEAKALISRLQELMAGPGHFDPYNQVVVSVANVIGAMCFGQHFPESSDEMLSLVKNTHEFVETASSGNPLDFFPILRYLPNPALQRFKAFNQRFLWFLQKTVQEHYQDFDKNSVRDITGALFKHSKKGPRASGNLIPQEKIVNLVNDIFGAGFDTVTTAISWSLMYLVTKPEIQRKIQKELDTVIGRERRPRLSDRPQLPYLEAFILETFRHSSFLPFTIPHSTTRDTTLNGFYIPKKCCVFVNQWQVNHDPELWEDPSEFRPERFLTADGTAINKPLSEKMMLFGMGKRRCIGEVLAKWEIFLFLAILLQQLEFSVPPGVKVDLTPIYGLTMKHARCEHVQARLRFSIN
Chain of Alpha-galactosidase A (Homo sapiens) (P06280 whole entry, looked up): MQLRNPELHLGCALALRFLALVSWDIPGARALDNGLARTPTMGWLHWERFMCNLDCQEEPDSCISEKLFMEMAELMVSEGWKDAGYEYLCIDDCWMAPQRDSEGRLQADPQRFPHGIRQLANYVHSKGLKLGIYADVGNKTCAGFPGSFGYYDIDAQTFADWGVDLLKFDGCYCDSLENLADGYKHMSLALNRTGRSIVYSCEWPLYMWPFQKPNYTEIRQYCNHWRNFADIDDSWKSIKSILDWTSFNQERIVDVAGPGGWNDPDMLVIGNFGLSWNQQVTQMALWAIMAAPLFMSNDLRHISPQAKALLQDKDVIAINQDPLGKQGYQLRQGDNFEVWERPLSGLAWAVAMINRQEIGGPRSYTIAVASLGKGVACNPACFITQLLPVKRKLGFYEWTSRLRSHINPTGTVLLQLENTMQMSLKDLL
Chain of Guanine nucleotide-binding protein G(i) subunit alpha-1 (Homo sapiens) (P63096 whole entry, looked up): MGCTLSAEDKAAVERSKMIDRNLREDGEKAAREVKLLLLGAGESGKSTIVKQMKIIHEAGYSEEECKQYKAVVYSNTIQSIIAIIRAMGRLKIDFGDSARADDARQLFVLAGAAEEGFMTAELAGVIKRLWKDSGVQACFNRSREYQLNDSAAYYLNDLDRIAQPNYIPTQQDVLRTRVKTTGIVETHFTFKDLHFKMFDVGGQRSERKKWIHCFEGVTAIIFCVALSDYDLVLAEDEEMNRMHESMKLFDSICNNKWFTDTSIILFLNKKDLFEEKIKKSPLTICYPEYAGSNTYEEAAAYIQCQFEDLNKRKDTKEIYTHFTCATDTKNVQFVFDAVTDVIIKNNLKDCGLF
Chain of Muscarinic acetylcholine receptor M1 (Rattus norvegicus) (P08482 whole entry, looked up): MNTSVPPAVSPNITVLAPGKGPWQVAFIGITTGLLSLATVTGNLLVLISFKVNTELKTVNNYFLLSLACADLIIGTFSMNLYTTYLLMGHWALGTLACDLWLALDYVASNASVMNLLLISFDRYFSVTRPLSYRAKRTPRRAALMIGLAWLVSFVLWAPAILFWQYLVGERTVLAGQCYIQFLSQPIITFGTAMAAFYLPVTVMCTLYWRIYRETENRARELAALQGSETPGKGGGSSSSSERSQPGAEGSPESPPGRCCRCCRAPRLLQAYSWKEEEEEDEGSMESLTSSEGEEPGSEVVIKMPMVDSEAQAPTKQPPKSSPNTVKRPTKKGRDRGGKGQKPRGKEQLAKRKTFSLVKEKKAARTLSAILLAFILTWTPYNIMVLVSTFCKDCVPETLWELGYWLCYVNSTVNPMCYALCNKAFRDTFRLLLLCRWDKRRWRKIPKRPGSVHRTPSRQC
Chain of 3',5'-cyclic-AMP phosphodiesterase 4B (Homo sapiens) (Q07343 whole entry, looked up): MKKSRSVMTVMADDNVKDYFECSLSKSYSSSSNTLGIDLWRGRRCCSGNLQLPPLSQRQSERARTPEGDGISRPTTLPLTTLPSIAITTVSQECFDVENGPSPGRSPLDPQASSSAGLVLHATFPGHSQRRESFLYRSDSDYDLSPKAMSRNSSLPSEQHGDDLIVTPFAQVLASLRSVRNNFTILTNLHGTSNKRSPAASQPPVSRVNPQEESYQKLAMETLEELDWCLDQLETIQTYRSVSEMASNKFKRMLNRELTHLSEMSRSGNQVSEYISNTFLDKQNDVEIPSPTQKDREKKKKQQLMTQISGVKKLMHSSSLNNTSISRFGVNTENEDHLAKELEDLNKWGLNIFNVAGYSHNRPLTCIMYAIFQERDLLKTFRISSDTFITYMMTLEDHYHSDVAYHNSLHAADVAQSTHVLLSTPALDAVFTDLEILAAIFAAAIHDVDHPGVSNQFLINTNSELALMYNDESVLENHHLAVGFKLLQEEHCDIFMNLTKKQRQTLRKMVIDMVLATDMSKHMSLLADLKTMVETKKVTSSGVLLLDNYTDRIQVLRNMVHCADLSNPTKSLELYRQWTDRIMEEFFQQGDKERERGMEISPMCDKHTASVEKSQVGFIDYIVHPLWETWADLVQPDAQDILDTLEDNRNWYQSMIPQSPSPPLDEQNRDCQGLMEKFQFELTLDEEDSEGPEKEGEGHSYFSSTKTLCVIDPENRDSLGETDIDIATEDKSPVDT

`CCCn1c(=O)c2[nH]c(-c3ccc(OCC(=O)Nc4ccc(C#N)cc4)cc3)nc2n(CCC)c1=O`: the activity change, negative = inhibition in assay [1] is -2.44% (inactive); in assay [3] it was -7.64% (inactive); in [16] (at 57.5 µM (top of the series)), 1.01% (inactive). For the same molecule, the values for the Potency in [2], in [5] and in assay [6] were 31.6 µM (active), > 46 µM (inactive) and > 46 µM (inactive), respectively. Besides, the activity, negative = inhibition in [4] was -13.8% (inactive). Besides, the Potency entry in assay [7], in assay [8], in assay [10], in assay [11], in assay [12] and in assay [17] was “inactive” each time. In addition, the outcome in assay [9], in assay [13], in assay [14] and in [15] was inactive. For the same molecule, the max response was -12.2% in assay [16] (measured here: cell count channel max response) and -10.7% in assay [16] (measured here: lipid channel max response).
